Shown are actives, neighbours in structure and some others; about 4.8% of the full set was active somewhere.
SMARCA2 activ = increases SMARCA2 function in MMTV reporter cells. MG213 cells, MMTV-luciferase reporter, dexamethasone, overnight. activation, % at 9.1 µM. actives 1% (n = 370,000). AID 652017; in the data active means activation above about 7.8%
hgDAF-12 ag = agonists of H. glycines DAF-12 nuclear receptor | activation, % at 6.8 µM | actives 1.8% (n = 370,000) | HEK293 GAL4-hgDAF12 UAS-luciferase reporter, agonist luminescence; normalized to butyrate control | AID 687014;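 active means activation above a cutoff set at the mean of all screened compounds plus 3 SD, cut at about 10% in these data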
DAX1 inh-1 = inhibits human nuclear receptor DAX1 | HEK293 Gal4-DAX1 luciferase reporter, luminescence | inhibition, % at 6.75 µM | actives 0.99% (n = 340,000) | AID 504766;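 active means inhibition above the mean over all tested compounds plus 3 SD, cut at about 4.2% in these data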;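 further: inhibition shows as a rise in luminescence from relieved DAX1 repression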
Target sequence (P51843 207-470 limits assumed): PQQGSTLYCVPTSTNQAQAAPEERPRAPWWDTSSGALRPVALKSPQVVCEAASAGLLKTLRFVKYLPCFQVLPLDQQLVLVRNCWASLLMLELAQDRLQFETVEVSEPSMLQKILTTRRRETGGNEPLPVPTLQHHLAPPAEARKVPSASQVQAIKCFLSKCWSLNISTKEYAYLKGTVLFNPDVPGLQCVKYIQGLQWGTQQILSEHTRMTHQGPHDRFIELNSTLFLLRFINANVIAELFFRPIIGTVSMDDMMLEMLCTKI
DAX1 inh-2 = inhibitors of DAX1 repression of SF-1 activated StAR promoter | inhibition, % at 6.8 µM | AID 652010 | actives 1.1% (n = 370,000) | HEK293T StAR-luciferase reporter, SF-1/DAX-1 repression relief;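 active means inhibition above the mean over all tested compounds plus 3 SD, cut at about 3.6% in these data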;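 further: higher inhibition means more luminescence from relief of DAX-1 repression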
hcDAF-12 act = activators of H. contortus DAF-12 nuclear receptor. AID 652067. actives 1.4% (n = 370,000). HEK293 hcDAF-12 lit1-tk-luc reporter, luminescence; 0% DMSO, 100% Δ7-dafachronic acid. activation, % at 6.8 µM;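 active means activation above the mean of all tested compounds plus 3 SD, cut at about 5.5% in these data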
ssDAF-12 act = activates DAF-12 receptor from parasite S. stercoralis; activation, % at 6.8 µM; actives 1% (n = 370,000); HEK293 ssDAF-12/GRIP1 lit1-tk-luc reporter, luminescence; % of 3 µM dafachronic acid response;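 active means activation above the mean over all tested compounds plus 3 SD, cut at about 0.9% in these data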
DAX1 conf = NR0B1 (human) inhibition, confirmation; shares compounds with DAX1 inh-2; AID 652134; inhibition, % at 6.8 µM; HEK293T StAR-promoter luciferase reporter, SF-1/DAX-1 repression; actives 87% (n = 2,400);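 active means inhibition above the average of every tested compound plus 3 SD, cut at about 3.8% in these data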;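 further: active compounds raise luminescence by relieving repression of the StAR reporter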
Target sequence (P51843 whole entry, looked up): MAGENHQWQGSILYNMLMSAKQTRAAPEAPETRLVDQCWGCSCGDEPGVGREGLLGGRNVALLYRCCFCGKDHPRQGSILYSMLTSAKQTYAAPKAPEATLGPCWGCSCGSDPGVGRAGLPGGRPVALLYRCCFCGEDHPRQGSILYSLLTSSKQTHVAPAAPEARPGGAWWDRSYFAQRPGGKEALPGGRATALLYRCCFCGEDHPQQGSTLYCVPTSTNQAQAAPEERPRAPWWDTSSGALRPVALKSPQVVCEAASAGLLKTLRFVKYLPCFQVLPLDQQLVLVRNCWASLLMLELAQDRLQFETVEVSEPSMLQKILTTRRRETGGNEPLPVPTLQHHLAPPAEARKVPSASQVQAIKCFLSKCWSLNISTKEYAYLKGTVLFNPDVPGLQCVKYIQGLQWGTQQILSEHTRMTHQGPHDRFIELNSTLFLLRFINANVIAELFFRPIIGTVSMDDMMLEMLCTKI
SF1 AF2mut Luc = nonselective inhibitor or artifact in SF-1 mutant DAX1 counter-screen; shares compounds with DAX1 inh-2; HEK293 StAR-luciferase, SF-1 AF2 mutant, luminescence; inhibition, % at 6.8 µM; actives 78% (n = 2,400);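 active means inhibition above the mean of all tested compounds plus 3 SD, cut at about 3% in these data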
SMARCA2 act conf = confirmation of SMARCA2 (BRM) function activators; MG213 cells, MMTV-luciferase with dexamethasone, luminescence, overnight; MG213 cells expressing E1A, Rb sequestered; DMSO wells 0%, reference activator 100%; activation, % at 9.1 µM; actives 30% (n = 3,500); shares compounds with SMARCA2 activ;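 active means activation above its plate's cutoff, the mean activation of tested wells plus 3 SD, cut at about 7.9% in these data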
GAL4-VP16 Luc = activates GAL4-VP16 luciferase, flagging SMARCA2 activator hits. activation, % at 9.1 µM. HEK293 GAL4-VP16 pG5luc reporter, luciferase luminescence; scaled: DMSO wells 0%, SAHA wells 100%. AID 686939. actives 41% (n = 3,500). shares compounds with SMARCA2 activ;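 active means activation above the solvent-only control well mean plus 3 SD, averaged across control plates, cut at about 5.2% in these data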
LXRb hcDAF ctr = LXR-beta agonism as hcDAF-12 counter-screen. HEK293 Gal4-LXR tk-luc reporter, luminescence, 24 h; normalized: DMSO 0%, positive control 100%. shares compounds with hcDAF-12 act. 3,400 tested, under 10 active. AID 743027. activation, % at 6.8 µM;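 active means mean percent activation of the reporter above a cutoff set as the average over tested compounds plus their standard deviation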
hcDAF12 conf = confirmation of H. contortus DAF-12 agonists; HEK293 hcDAF-12 lit1-tk-luc reporter, luminescence; % of Δ7-dafachronic acid response; activation, % at 6.8 µM; AID 743032; shares compounds with hcDAF-12 act; actives 61% (n = 3,400);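 active means mean activation across triplicate tests above the threshold derived from the earlier primary screen, cut at about 5.5% in these data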
hgDAF12 ag = hgDAF-12 agonism, confirmation assay. HEK293 GAL4-hgDAF12 luciferase reporter, agonist mode; percent of butyrate response. actives 80% (n = 3,300). AID 743050. activation, % at 6.8 µM. shares compounds with hgDAF-12 ag;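 active means mean activation over triplicate wells above the hit cutoff derived from the earlier primary screen, cut at about 11% in these data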
LXRb DAF12 ctr = LXR-beta agonism as DAF-12 counter-screen. shares compounds with hgDAF-12 ag. HEK293 Gal4-LXR luciferase reporter, 24 h. activation, % at 6.8 µM. 3,300 tested, under 10 active;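 active means mean activation of the triplicate above a set limit carried over from the primary screen, none filed active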
Numbers stand for hits; – = inactive; · = no result shown.

SMILES | SMARCA2 activ | hgDAF-12 ag | DAX1 inh-1 | DAX1 inh-2 | hcDAF-12 act | ssDAF-12 act | DAX1 conf | SF1 AF2mut Luc | hgDAF12 ag | LXRb DAF12 ctr | others
O=C1C(c2cc(=O)c3ccccc3[nH]2)=C(O)c2ccccc21 | – | 21 | – | 4.6 | 10 | 1.6 | 16 | 8.0 | 18 | – | LXRb hcDAF ctr=–;hcDAF12 conf=8.1
COc1cc(/C=C/C(=O)O)cc(OC)c1 | · | · | – | · | · | · | · | · | · | ·
CC(=O)c1sc(NC(=O)CCS(=O)(=O)c2ccc(C)cc2)nc1C | – | – | – | – | – | – | · | · | · | ·
COc1cc(O)cc(/C=C/c2ccccc2)c1 | – | 15 | – | 4.6 | – | – | 9.3 | 5.5 | 16 | –
Fc1cccc(/C=N/Nc2ccc3ccccc3n2)c1 | – | 21 | – | 6.7 | 12 | 1.7 | 16 | 6.6 | 20 | – | LXRb hcDAF ctr=–;hcDAF12 conf=11
COc1cc2c(OC(C)=O)c3c(c(-c4ccc5c(c4)OCO5)c2cc1OC)C(=O)OC3 | – | – | – | – | – | – | · | · | · | ·
CC(/C=N/NC(=O)c1ccco1)=C\c1ccccc1 | 9.4 | 17.7 | – | 6.0 | – | – | 17.9 | 9.0 | 14.1 | – | SMARCA2 act conf=11.1;GAL4-VP16 Luc=6.1
CCOC(=O)c1c(C)[nH]c(C(=O)COC(=O)[C@H](C)N2C(=O)C3CCCCC3C2=O)c1C (some centres undefined) | – | – | – | – | – | – | · | · | · | ·
COc1ccc(/C=C/c2nc(-c3ccccc3O)n[nH]2)cc1 | – | 20 | – | 4.6 | 6.5 | – | 14 | 8.4 | 18 | –
CC(C)NC(=O)N(C)C[C@@H]1OCc2ccccc2-c2c(n(C)c3ccccc23)C(=O)N([C@@H](C)CO)C[C@@H]1C | – | – | – | – | – | – | · | · | · | ·
CC(Cc1ccccc1)NC(=O)c1ccc([N+](=O)[O-])cc1 (centres undefined) | 7.8 | 14 | – | 4.8 | 5.7 | – | 14 | 8.9 | 14 | –
CC(=O)Nc1ccc(NC(=O)CSc2ncc(C(=O)Nc3ccccc3)c(=O)n2C)cc1 | – | – | – | – | – | – | · | · | · | ·
CC(C)(C)NC(=O)CN(Cc1cccs1)C(=O)CNS(=O)(=O)c1ccc(F)cc1 | – | – | – | – | – | – | · | · | · | ·
Cc1ccccc1Nc1nc(N)c2ccccc2n1 | – | 19 | – | 5.3 | 7.1 | – | 12 | 5.6 | 17 | – | LXRb hcDAF ctr=–;hcDAF12 conf=–
CCOC(=O)c1sc(Nc2nc(C)cc(C)n2)nc1C | – | – | – | – | – | – | · | · | · | ·
CCOc1ccccc1N(C(=O)CNC(=O)c1ccco1)C(C(=O)NC1CCCC1)c1ccncc1 (centres undefined) | – | – | – | – | – | – | · | · | · | ·
Cc1ccc(Cl)cc1OCC(=O)NCCOC(=O)Nc1sc(=S)n(C)c1C | – | – | – | – | – | – | · | · | · | ·
COc1cccc(-c2nc3nc(C)cc(C)n3c2NCc2ccccc2)c1 | – | – | · | – | – | – | · | · | · | ·
NC(=NCc1ccccc1)C(N=Nc1ccccc1)C(=O)NCc1ccccc1 (centres undefined) | – | – | – | – | – | – | · | · | · | ·
Clc1ccc(-n2ncc3c(NCC4CCCO4)ncnc32)cc1 (centres undefined) | – | 13.7 | – | 7.1 | – | – | 4.6 | – | 17.0 | –
CCOC(=O)N1CC(C)N(CC(O)CN2CCOCC2)CC1C (centres undefined) | – | – | – | – | – | – | · | · | · | ·
O=C(NC(=S)Nc1ccc2c(c1)OCCO2)c1ccccc1F | – | 19 | – | 7.6 | – | – | 12 | 7.0 | 18 | –
CC1CC(C)CN(CCCNC(=O)CCC(=O)N2CCOc3ccccc32)C1 (centres undefined) | – | – | – | – | – | – | · | · | · | ·
O=C(Nc1cccc(OC(F)(F)F)c1)C1Cc2c(-c3ccccc3Oc3ccccc3)ccnc2O1 (centres undefined) | – | – | · | – | – | – | · | · | · | ·
O=C(CCc1ccccc1)Nc1ccc(NC(=O)c2ccco2)cc1 | – | – | – | – | – | – | · | · | · | ·
SMILES | SMARCA2 activ | hgDAF-12 ag | DAX1 inh-1 | DAX1 inh-2 | hcDAF-12 act | ssDAF-12 act | DAX1 conf | SF1 AF2mut Luc | hgDAF12 ag | LXRb DAF12 ctr | others
COCc1nnc(NC(=O)c2cccc(NC(=O)C(C)C)c2)s1 | – | – | – | – | – | – | · | · | · | ·
S=C(c1ccc(-c2ccc(Cl)cc2)o1)N1CCCCC1 | – | 15 | 4.8 | 5.3 | – | – | 15 | 9.0 | 20 | –
Cc1nc(N)sc1-c1csc(Nc2ncccn2)n1 | 56.2 | 16.2 | – | 5.4 | – | – | 8.4 | 4.8 | 12.5 | – | SMARCA2 act conf=106.4;GAL4-VP16 Luc=12.8
CCC(=O)NCCCCCCNC(=O)CC | – | – | – | – | – | – | · | · | · | ·
CCOc1ccccc1C(=O)OCC(=O)Nc1ccc(OC(F)F)cc1 | – | – | – | – | – | – | · | · | · | ·
Cc1ccc2nc(N(CCN3CCOCC3)C(=O)CCS(=O)(=O)c3ccccc3)sc2c1 | – | 14 | – | 5.1 | – | – | 6.8 | 4.8 | 11 | –
COc1cccc(NC(=O)C(=S)NC2CCCCC2)c1 | – | 23 | – | 9.2 | 7.2 | – | 12 | 7.9 | 18 | – | LXRb hcDAF ctr=–;hcDAF12 conf=7.2
CCC(=O)Oc1ccc(C(=O)Nc2ccc3c(c2)OCO3)cc1 | – | 22 | · | 5.5 | – | 1.7 | 13 | 7.8 | 15 | –
COc1ccc2cc3cc(C(=O)NC4CC4)sc3nc2c1 | – | 24.0 | – | 15.2 | 18.2 | – | 14.2 | 4.2 | 16.5 | – | LXRb hcDAF ctr=–;hcDAF12 conf=8.7

Bioassay records as filed in PubChem.
